Active and inactive are the calls of the source. How the source made its calls: active means hit-call score of the fitted dose curve at least 0.9, where 1 is the maximum; inactive means score below 0.9.

This note sets out measurements from PubChem BioAssay (EPA / NIEHS).

A short description of the experiment: ATG_SREBP_CIS: Attagene CIS-FACTORIAL HepG2 Assay for human Sterol Regulatory Element Binding (SREBP) (AID 2282962). As to conditions: HepG2 Attagene cis-factorial SREBP reporter, mRNA; actives raise or lower the signal. On the procedure:
ATG_CIS is a cell-based, multiplexed-readout assay that uses HepG2, a human liver cell line, with measurements taken at 24 hours after chemical dosing in a 24-well plate.ATG_SREBP_CIS is one of 52 assay component(s) measured or calculated from the ATG_CIS assay. It is designed to make measurements of mRNA induction, a form of inducible reporter, as detected with fluorescence intensity signals by Reverse transcription polymerase chain reaction (RT-PCR) and Capillary electrophoresis technology.Data from the assay component ATG_SREBP_CIS was analyzed into 1 assay endpoint. This assay endpoint, ATG_SREBP_CIS, was analyzed with bidirectional fitting relative to DMSO as the negative control and baseline of activity. Using a type of inducible reporter, measures of mRNA for gain or loss-of-signal activity can be used to understand the reporter gene at the transcription factor-level as they relate to the gene SREBF1. Furthermore, this assay endpoint can be referred to as a primary readout, because this assay has produced multiple assay endpoints where this one serves a reporter gene function. To generalize the intended target to other relatable targets, this assay endpoint is annotated to the dna binding intended target family, where the subfamily is basic helix-loop-helix leucine zipper.
Human liver HepG2 cells are transiently transfected with multiple reporter transcription units (MRTUs) in 6-well plates using FuGene 6 reagent (Roche; 3 ml FuGene/1 mg DNA). The MRTU constructs are regulated by a cis-regulating element (promoter). […] A major difference between the CIS and TRANS system is that in CIS activities of endogenous TFs are measured, whereas the TRANS assay evaluates changes in activities of exogenous, chimeric NR-Gal4 proteins. […] At the end of 24 hour incubation, total RNA was isolated using TriZol reagent (Invitrogen). The isolated RNA is then reverse-transcribed using oligo(dT) primer and Mo-MLV reverse transcriptase (Invitrogen) with DNAse I (Ambion) treatment for 30 min. The one-tenth of the produced cDNA was amplified by PCR using Taq DNA polymerase (Invitrogen) and two reporter sequence-specific primers. The PCR products were fluorescently labeled by primer extension with 6-arboxyfluorescein (6-FAM) 5'-labeled reporter sequence-specific primer (2 min at 95 C, 20 s at 68 C and 10 min at 72 C) and these products were digested with 5U of HpaI (New England Biolabs) for 2h at 37 C. The fragments were purified using Qiaquick PCR columns (Qiagen), analyzed on an ABI 3130xL genetic analyzer (Applied Biosystems) with peak positions identified by using a set of X-rhodamine (ROX)-labeled MapMarker1000 molecular weight standards (BioVentures). The raw capillary electrophoresis data was processed using Attagraph software (Attagene).
`O=S(=O)(O)CC(O)CCl` (stereo not given): the outcome was inactive.

With `O=C(c1ccccc1)c1ccc(O)c(O)c1O`, the compound was classed as inactive.

Take `O=C(O)CC(C(=O)O)C(CC(=O)O)C(=O)O` (stereo not given): the compound was classed as inactive.

For the compound `CCN(CC)c1ccc(C(=O)c2ccccc2C(=O)O)c(O)c1`, the outcome was inactive.

Turning to `CCCCCCCC[N+](C)(CCCCCCCC)CCCCCCCC`, the call was inactive.

Take `C=C(C)C(=O)OCC(C)C`: the outcome was inactive.

Regarding `CCC(=O)Oc1ccc(/C(CC)=C(\CC)c2ccc(OC(=O)CC)cc2)cc1`, the result was inactive.

As to `Cc1c(C)c([N+](=O)[O-])c(C(C)(C)C)c([N+](=O)[O-])c1C`, the call was inactive.

Take `C[C@]12CCC(=O)C=C1CC[C@@H]1[C@@H]2C(=O)C[C@@]2(C)[C@H]1CC[C@]2(O)C(=O)CO`: the call was inactive.

`CCCCCCOC(=O)C(C)CC` (stereo not given): the outcome was inactive.

With `C(=CC=Nc1ccccc1)C=CNc1ccccc1`, the result was inactive.

In the case of `COC=O`, the compound was called inactive.

Take `Cc1cc(=O)n(-c2ccccc2)n1C`: the result was inactive.

As for `CCCCCC/C=C/C=O`, the compound was called inactive.

As to `CCC(C)OC(=O)c1ccc(O)cc1` (stereo not given), the result was inactive.

Turning to `CCCCC/C=C\C/C=C\CCCCCCCC(=O)OC`, the compound was classed as inactive.

As to `c1ccc2c(c1)ccc1ncccc12`, the compound was classed as inactive.

For `CCN(CCO)c1cccc(C)c1`, the compound was classed as inactive.

Regarding `C=CC(=O)OCCOC1C2CCC1C1CC=CC12` (stereo not given), the result was inactive.

For `C=CC(C)(CCC=C(C)C)OC(=O)C(C)C` (stereo not given), the call was inactive.

As for `CCC(C)(C)C1CCCCC1OC(C)=O` (stereo not given), the call was inactive.

In the case of `CCCCCCCC/C=C\CCCCCCCC(=O)O`, the result was inactive.

As to `O=C1CC2CC1C1CCCC21` (stereo not given), the outcome was inactive.

In the case of `CC(=O)OC1C2(C)CCC(C2)C1(C)C` (stereo not given), the result was inactive.

A word on the AC50: it is the concentration giving half of the maximal activity seen. In the case of `O=C(c1ccc(O)cc1)c1ccc(O)cc1O`, the half-maximal activity concentration (AC50) is 100 µM (active).

As for `CC(C)(C)c1n[nH]c(=O)n(N)c1=O`, the call was inactive.

For `COC(=O)c1ccccc1OC`, the compound was classed as inactive.

As to `NC(=O)c1ccccc1O`, the compound was classed as inactive.

For `Cc1cc(C)c(C(=O)O)c(C)c1`, the compound was called inactive.

Take `CCCCCCCCc1ccc(Nc2ccc(CCCCCCCC)cc2)cc1`: the outcome was inactive.

As for `O=C1c2cccc(O)c2C(=O)c2c(O)cc(CO)cc21`, the call was inactive.

In the case of `[Cl][Nd]([Cl])[Cl]`, the compound was classed as inactive.

As to `NC(=O)NNC(N)=O`, the compound was called inactive.

As for `COc1ccc([C@@H]2CC(=O)c3c(O)cc(O[C@@H]4O[C@H](CO[C@@H]5O[C@@H](C)[C@H](O)[C@@H](O)[C@H]5O)[C@@H](O)[C@H](O)[C@H]4O)cc3O2)cc1OC`, the outcome was inactive.

For the compound `CC(=O)CC(N)=O`, the outcome was inactive.

With `c1cc(N(CC2CO2)CC2CO2)ccc1OCC1CO1` (stereo not given), the half-maximal activity concentration (AC50) was 68.3 µM (active).

For `CCCCC(CC)CCC(CC(C)C)OS(=O)(=O)O` (stereo not given), the outcome was inactive.

As for `CC1(C)O[C@@H]2C[C@H]3[C@@H]4C[C@H](F)C5=CC(=O)C=C[C@]5(C)[C@@]4(F)[C@@H](O)C[C@]3(C)[C@]2(C(=O)CO)O1`, the outcome was inactive.

Regarding `CCO[Si](C)(OCC)OCC`, the compound was called inactive.

For `Cc1ccc2oc(=O)ccc2c1`, the compound was called inactive.
